Experimental data taken from paper PMC4336329 (PLoS ONE, 2015).
Out of some 310,000 compounds screened, about 14,000 (4.5%) showed an effect of 50% or more. The effect is printed as a negative number. What follows is part of a selection rich in strong results, with near analogues and random picks from the rest.

Target: human ether-à-go-go-related gene (hERG) potassium channel (human, UniProt Q12809)
Assay: primary screen, population patch clamp on CHO cells stably expressing hERG; higher = less effect of the substance
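Further: peak tail current of the secondary pulse compared with the same well before compound.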

Sequence of human ether-à-go-go-related gene (hERG) potassium channel (Q12809 whole entry, looked up): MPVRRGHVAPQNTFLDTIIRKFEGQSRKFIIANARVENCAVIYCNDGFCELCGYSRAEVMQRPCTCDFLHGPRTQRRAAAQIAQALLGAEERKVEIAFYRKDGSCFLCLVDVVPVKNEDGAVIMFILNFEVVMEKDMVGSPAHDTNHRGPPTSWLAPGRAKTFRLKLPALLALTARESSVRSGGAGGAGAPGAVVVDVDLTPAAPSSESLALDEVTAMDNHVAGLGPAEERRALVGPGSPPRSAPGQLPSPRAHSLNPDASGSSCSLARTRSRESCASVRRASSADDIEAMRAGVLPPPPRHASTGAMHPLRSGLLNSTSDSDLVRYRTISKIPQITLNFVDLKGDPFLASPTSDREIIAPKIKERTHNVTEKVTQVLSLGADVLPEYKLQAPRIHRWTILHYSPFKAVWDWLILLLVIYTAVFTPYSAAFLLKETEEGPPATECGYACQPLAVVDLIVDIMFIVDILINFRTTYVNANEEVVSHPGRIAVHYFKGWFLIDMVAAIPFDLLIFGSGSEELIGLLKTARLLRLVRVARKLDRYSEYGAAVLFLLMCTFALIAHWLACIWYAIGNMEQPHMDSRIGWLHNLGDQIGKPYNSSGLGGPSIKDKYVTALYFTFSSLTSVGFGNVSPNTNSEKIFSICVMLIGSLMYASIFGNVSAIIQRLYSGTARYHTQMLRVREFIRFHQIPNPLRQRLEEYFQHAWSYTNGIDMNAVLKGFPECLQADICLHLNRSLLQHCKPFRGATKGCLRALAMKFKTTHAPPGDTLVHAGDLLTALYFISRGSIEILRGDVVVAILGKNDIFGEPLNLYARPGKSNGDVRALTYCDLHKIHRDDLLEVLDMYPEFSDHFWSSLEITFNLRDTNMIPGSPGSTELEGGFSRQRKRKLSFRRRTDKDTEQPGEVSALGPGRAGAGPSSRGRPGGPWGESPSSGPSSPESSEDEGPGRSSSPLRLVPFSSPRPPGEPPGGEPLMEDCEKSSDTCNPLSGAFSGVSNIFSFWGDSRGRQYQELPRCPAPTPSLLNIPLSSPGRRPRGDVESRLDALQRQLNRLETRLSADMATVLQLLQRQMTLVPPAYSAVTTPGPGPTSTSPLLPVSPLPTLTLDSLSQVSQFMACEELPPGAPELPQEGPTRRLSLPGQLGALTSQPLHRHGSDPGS

In order of rising “hERG current change (%, negative = inhibition) at 10uM” value:
1. CCCc1ccc2oc(C(=O)N(Cc3ccncc3)CC3CCCO3)c(C)c2c1 (stereo not drawn)  -71.6%
2. CN(C)CCCN(C(=O)c1ccc(S(=O)(=O)N2CCCCC2)cc1)c1nc2cc3c(cc2s1)OCO3.Cl  -70.4%
3. CCN(CC)CCN(C(=O)c1ccc(S(=O)(=O)N2CCOCC2)cc1)c1nc2cc3c(cc2s1)OCCO3.Cl  -69.2%
4. COc1cc2cc(C)c(SCC(=O)N3CCN(C(=O)c4ccco4)CC3)nc2cc1OC  -66%
5. O=C(c1cnn2c1NC(c1ccc(Br)cc1)CC2C(F)(F)F)N1CCN2CCCC2C1 (stereo not drawn)  -63.5%
6. CN(C)CCCN(C(=O)c1ccc(S(=O)(=O)N2CCOCC2)cc1)c1nc2cc3c(cc2s1)OCO3.Cl  -61.4%
7. CCCc1ccc2oc(C(=O)N(C)CCn3ccnc3C)c(C)c2c1  -61.4%
8. CN(C)CCCN(C(=O)c1ccc(S(=O)(=O)N2CCCCCC2)cc1)c1nc2cc3c(cc2s1)OCCO3.Cl  -59.7%
9. CCc1cc2ccc(C)cc2nc1SCC(=O)N1CCN(C(=O)c2ccco2)CC1  -56%
10. CCc1cc2cccc(C)c2nc1SCC(=O)N1CCN(C(=O)c2ccco2)CC1  -54.4%
11. CCc1cc2cc(C)ccc2nc1SCC(=O)N1CCN(C(=O)c2ccco2)CC1  -53.4%
12. c1ccc(CC(Nc2ccccn2)c2ccccc2)cc1 (stereo not drawn)  -52.8%
13. Cc1ccc2c(C)c(C(=O)N(Cc3ccncc3)CC3CCCO3)oc2c1C (stereo not drawn)  -51.9%
14. CCc1cc2ccc(OC)cc2nc1SCC(=O)N1CCN(C(=O)c2ccco2)CC1  -49.1%
15. CCCc1ccc2oc(C(=O)N(C)Cc3nccs3)c(C)c2c1  -48.3%
16. CN(C)CCN(C(=O)c1ccc(S(=O)(=O)N(C)C)cc1)c1nc2cc3c(cc2s1)OCCO3.Cl  -40.7%
17. CCN(CC)CCN(C(=O)c1ccc(S(=O)(=O)N2CCCCC2)cc1)c1nc2cc3c(cc2s1)OCO3.Cl  -37.6%
18. Cc1ccc2sc(N(CCCN(C)C)C(=O)c3ccc(S(=O)(=O)N4CCOCC4)cc3)nc2c1C.Cl  -35.9%
19. Cc1cc2cc3c(cc2nc1SCC(=O)N1CCN(C(=O)c2ccco2)CC1)OCO3  -35.3%
20. Cc1ccc2oc(C(=O)N(Cc3ccncc3)CC3CCCO3)c(C)c2c1 (stereo not drawn)  -34.9%
21. CC1CN(S(=O)(=O)c2ccc(C(=O)N(CCCN(C)C)c3nc4cc5c(cc4s3)OCCO5)cc2)CC(C)O1.Cl (stereo not drawn)  -28.8%
22. CCc1cc2cc3c(cc2nc1SCC(=O)N1CCN(C(=O)c2ccco2)CC1)OCO3  -28.7%
23. CCN(CC)CCN(C(=O)c1ccc(N2C(=O)CCC2=O)cc1)c1nc2cc3c(cc2s1)OCCO3.Cl  -27.6%
24. Cc1c(C(=O)N(Cc2ccncc2)CC2CCCO2)oc2c(F)cccc12 (stereo not drawn)  -27.1%
25. Cc1c(C(=O)N(Cc2ccc(N(C)C)cc2)CC2CCCO2)oc2ccccc12 (stereo not drawn)  -26.5%
26. CCc1cc2cc(C)cc(C)c2nc1SCC(=O)N1CCN(C(=O)c2ccco2)CC1  -16.2%
27. O=C1CN(C(=O)C2CC2)c2ccccc2N1  -15.8%
28. COc1ccc(OC)c(NC(=O)COC(=O)c2ccc(S(=O)(=O)N3CCOCC3)cc2)c1  -15.3%
29. CC(C)(C)OC(=O)N1CCC(NC(=O)c2[nH]cnc2C(=O)Nc2ccccc2)CC1  -15%
30. Cc1ccc2oc(C(=O)N(Cc3ccc(N(C)C)cc3)CC3CCCO3)c(C)c2c1 (stereo not drawn)  -14.8%
31. CCCc1ccc2oc(C(=O)N(C)Cc3cnccn3)c(C)c2c1  -10.9%
32. COc1cc(C=O)ccc1OCCCOc1ccc([N+](=O)[O-])cc1  -10.8%
33. CCOc1ccc(N2C(=O)CC(N3CCN(C(=O)c4ccco4)CC3)C2=O)cc1 (stereo not drawn)  -9.91%
34. O=C(c1cnn2c1NC(c1ccc(Br)cc1)CC2C(F)(F)F)N1CCN(C23CC4CC(CC(C4)C2)C3)CC1 (stereo not drawn)  -7.5%
35. CN(C)c1ccc(NC(=O)c2cccc([N+](=O)[O-])c2)c2ccccc12  -4.86%
36. C=C1C(=O)C=C2CN(C(=O)c3ccccc3)[C@@](Cc3ccc(F)cc3)(C(=O)OC)[C@@H]12  -3.22%
37. Cc1cc(C)n(C(=O)CNC(=O)C(c2ccccc2)c2ccccc2)n1  -3%
38. O=C(COC(=O)C1(c2ccc(F)cc2)CCCC1)NCc1ccco1  -2.02%
39. COc1ccc(/C=N/NC(=S)Nc2ccccc2)cc1COc1ccc(Br)cc1  -1.6%
40. COc1cc2cc(C)c(SCC(=O)N3CCOCC3)nc2cc1OC  -1.12%
41. CNC(=O)COC(=O)c1cccc(S(=O)(=O)N2CCN(c3ccc(F)cc3)CC2)c1  -0.232%
42. CCc1cc2cccc(C)c2nc1SCC(=O)NNC(=O)c1ccco1  -0.00372%
43. COc1cccc(-c2nn(-c3ccc(C)cc3)cc2C(=O)N(C)CC(=O)Nc2cccc(F)c2)c1  0.34%
44. O=C(c1ccccc1)C(Nc1ccccn1)c1ccccc1 (stereo not drawn)  1.36%
45. CCCn1nnc(NC(=O)c2ccc(Cl)cc2Cl)n1  2.23%
46. Cc1cc(Oc2ccc(C#N)cc2)nc(NCc2ccccc2)n1  2.36%
47. O=C(Nc1ccc2c(c1)OCO2)C1CC1(Cl)Cl (stereo not drawn)  3.77%
48. N#Cc1nccnc1N1CCN(C(=O)Nc2ccccc2)CC1  5.22%
49. COc1ccc(N(C(C)=O)S(=O)(=O)c2cccs2)cc1  7.03%
50. COc1cc(OC)c(OC)cc1CNC(=O)c1cc(=O)c2ccccc2o1  8.48%
51. COC(=O)C1=C(C)N(c2cccc(Cl)c2)C(=O)C1  9.01%
52. O=C(O)CCc1ccc(S(=O)(=O)N2CCOCC2)cc1  9.65%
53. CCc1cc2ccc(C)cc2nc1SCC(=O)NNC(=O)c1ccco1  12%
54. CCC(C)NC(=O)c1ccc(C(=O)c2ccccc2)cc1 (stereo not drawn)  12.7%
55. CN1CCN(C(=O)c2cnn3c2NC(c2ccccc2)CC3C(F)(F)F)CC1 (stereo not drawn)  17.1%
56. CCc1cc2cc(C)ccc2nc1SCC(=O)NNC(=O)c1ccco1  21.9%
57. COP(=O)(OC)C(Nc1ccccn1)c1ccccc1 (stereo not drawn)  26.6%
